High-throughput results deposited in PubChem BioAssay by several laboratories.
The list is not random: actives were taken first. Their share in the collection is about 5.3%.
ALR H2O2 inh = human ALR oxidase inhibition via reduced H2O2. inhibition, % (concentration not given with the values). purified ALR, DTT oxidation, H2O2 HRP-luminol luminescence. AID 485317. 290,000 compounds, 3.8% hits;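 active means mean replicate inhibition above about 79%, with every replicate also reaching it, limit read from the data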
Target sequence (P55789 whole entry, looked up): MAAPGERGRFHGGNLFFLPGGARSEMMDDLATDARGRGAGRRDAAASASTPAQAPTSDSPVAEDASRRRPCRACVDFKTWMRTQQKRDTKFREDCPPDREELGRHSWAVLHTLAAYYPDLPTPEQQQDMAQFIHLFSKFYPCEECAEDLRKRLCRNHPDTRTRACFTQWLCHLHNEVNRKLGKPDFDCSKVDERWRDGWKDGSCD
SUMO Mot1 rescue = blocks SUMOylation pathway, rescuing yeast Mot1-301 growth | 320,000 compounds, 1% hits | S. cerevisiae Mot1-301 growth rescue, ATP luminescence, 38.5C; percent above DMSO median, 100 means doubled | growth rescue, % at 18.8 µM;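 active means every valid replicate shows activation above 250% relative to neutral control wells; inactive means the rest, any valid replicate at or below 250%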;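 further: OY570 slx delta 5 strain wells were the positive control but not used for scaling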
HIF act = HIF pathway transcriptional activation; U2OS HRE-luciferase reporter, luminescence; normalized: DMSO 0%, desferrioxamine 100%; 300,000 compounds, 0.32% hits; activation, % at 7.5 µM (by protocol); AID 1910;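 active means mean activation of at least 10% of the iron chelator positive control signal, with at least half of replicates also reaching 10%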
PfM18AAP inh = blocks P. falciparum M18 aspartyl aminopeptidase. inhibition, % at 7.35 µM. AID 1822. 290,000 compounds, 1.2% hits. recombinant PfM18AAP, H-Glu-NHMec fluorogenic cleavage;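 active means inhibition above the campaign mean inhibition over all tested compounds plus 3 SD, cut at about 28% in these data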;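 further: 0% = plate median of test compound wells and 100% = 2 mM ZnCl2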
Starred values were filed as active, the others as inactive; ? = inconclusive; / = no result shown.

SMILES | ALR H2O2 inh | SUMO Mot1 rescue | HIF act | PfM18AAP inh
Nc1ccc2oc(-c3cccc4ccccc34)nc2c1 | ? | 17 | -2 | 2
CCN(CC)CCn1c2c(c(SCC(=O)Nc3ccc(C)c(F)c3)nc1=O)CCC2 | -404 | -4 | 1 | /
O=C(Nc1ccc([N+](=O)[O-])cn1)C1CCCCC1 | -4 | 10 | 0 | -1
CCc1nnc(NC(=O)CSc2nnc(Cc3cc(=O)[nH]c(=O)[nH]3)n2-c2cccc(OC)c2)s1 | 96* | 11 | 1 | 12
CN(C)S(=O)(=O)c1cccc(NC(=S)NCCc2ccccn2)c1 | -7 | -14 | 0 | -2
O=C(NC(=S)NNC(=O)c1ccco1)c1ccccc1 | 88* | -12 | -1 | 9
COc1cccc(-c2nc(CS(=O)(=O)CC(=O)NCCCN3CCOCC3)c(C)o2)c1 | 99* | 63 | 0 | -10
O=C(Nc1ccccc1N1CCCCC1)c1ccco1 | 97* | -1 | 0 | 2
CSCC[C@H](NC(=O)N1C[C@H]2C[C@@H](C1)c1cccc(=O)n1C2)C(=O)Nc1ccc(NC(C)=O)cc1 | / | 3 | 0 | -1
COc1ccc(N2CSC3=C(C#N)C(c4cccs4)CC(=O)N3C2)cc1 (configuration not stated) | 11 | / | 3 | 43*
Cc1ccc2nc(N(CCN3CCOCC3)C(=O)CCS(=O)(=O)c3ccccc3)sc2c1 | 9 | -19 | 2 | /
COc1cccc(N2CCN(C(=O)c3cccc(NC4=NC5CS(=O)(=O)CC5S4)c3)CC2)c1 (configuration not stated) | 100* | 0 | 0 | 4
COC(=O)CSc1nc2sc3c(c2c(=O)n1-c1ccccc1)CCN(C)C3 | 100* | -12 | 0 | 0
C[C@@]12C(=O)Nc3cc(Cl)ccc3C(=O)N1[C@H]1c3cc(Cl)ccc3OC[C@@H]1[C@@H]2c1ccccc1 | 0 | 254 | / | /
Fc1ccc(-c2nnn(Cc3ccccc3Cl)n2)cc1 | 0 | 15 | 2 | -4
O=C(/C=C/c1ccc(Br)o1)OCc1ccccc1 | -11 | 305* | 0 | -4
O=C(Nc1ccccc1O)c1cc(S(=O)(=O)N2CCOCC2)c(Cl)cc1Cl | 90* | -22 | / | 10
CCC(C)N(C(=O)CSc1ccc(NC(C)=O)cc1)C1CCS(=O)(=O)C1 (configuration not stated) | 88* | 250 | 0 | 6
CCOC(=O)c1c(NC(=O)COC(=O)Cn2cnc3c2c(=O)n(C)c(=O)n3C)sc(C)c1CC | 42 | 12 | 0 | /
O=C1CC(=O)CC(c2ccco2)C1 | / | 6 | / | 28*
CC(Sc1ccccc1)C(=O)NCC1COc2ccccc2O1 (configuration not stated) | 16 | 4 | -21 | /
CCc1cccc(NC(=O)CCc2c(C)nn(-c3ccc(N4CCOCC4)nn3)c2C)c1 | -7 | 77 | 1 | -10
CCCCNC(=O)c1onc(CSc2cc(C)cc(C)c2)c1C(=O)NCCCC | -7 | -13 | 0 | /
Nc1ccc(Oc2ccc3nc(-c4ccccc4)c(-c4ccccc4)nc3c2)cc1 | 0 | 166 | 0 | -12
CCCN1C(=O)/C(=C/c2ccccc2OCc2ccc(C(=O)O)cc2)NC1=S | 79* | -14 | 0 | 3
SMILES | ALR H2O2 inh | SUMO Mot1 rescue | HIF act | PfM18AAP inh
O=C(OCC(=O)N1CCCC1)c1cnc(Cl)c(Cl)c1 | 5 | -7 | / | /
Cc1ccc2nc(SCC(=O)Nc3cccc(S(=O)(=O)N(C)C)c3)[nH]c2c1 | / | -22 | 0 | 6
O=C(c1ccc(Cn2cnnn2)cc1)N1CCCC(Nc2ccc(F)cc2)C1 (configuration not stated) | 65 | -15 | 0 | 9
CC(Nc1ccccc1)c1cc(Cl)ccc1O (configuration not stated) | 99* | 2 | / | 0
CN(C)CCCCOc1ccccc1-c1ccccc1 | 9 | 140 | -1 | 29*
CC(C)C(C(=O)NCC1CCCO1)N(CC1CCCO1)C(=O)CNS(=O)(=O)c1ccccc1 (configuration not stated) | 5 | -5 | 1 | 2
COC(=O)C(C)SC1=N/C(=C/c2ccc(-n3cncn3)cc2)C(=O)N1 (configuration not stated) | / | 0 | 0 | 3
COc1ccc(CCC(=O)N2CCCC(Nc3ccc(OC)cc3)C2)cc1 (configuration not stated) | 99* | 0 | -1 | 4
COc1ccc(Cc2n[nH]c(=S)n(N)c2=O)cc1 | 1 | -14 | -1 | 26
Cc1cc(C)n(-c2cc(-c3ccccc3)nc(C)n2)n1 | -1 | 336* | 0 | -16
C(=C\c1ccccc1)/CSc1ccccn1 | -20 | -7 | 2 | -1
COc1ccc(-c2csc(=Nc3ccccc3)n2CCO)cc1 | 97* | 5 | 2 | 30*
